Screen size: about 420,000 compounds; about 64,000 (15%) were called active. Not shown: some 27% with an inconclusive outcome. Calls follow the shape of the dose curve; as a rule, active = well fitted inhibition curve with a large enough effect; inconclusive = small, poorly fitted or top-dose-only effect; inactive = flat fitted curve, though single readings scatter. Not all results are given here. Where a call stands in place of a potency, no number is given.
Potency is read from the fitted curve at half-maximal effect.

The nature of this test: qHTS for Inhibitors of human tyrosyl-DNA phosphodiesterase 1 (TDP1): qHTS in cells in absence of CPT. Also: nearly all actives have a fitted effect of over 55% in size. Conditions: DT40 Tdp1-/- hTDP1 cells, no CPT, ATP luminescence, 48 h; activity change, negative = growth inhibition: at 46.2 µM (top of the series). Summed up: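 A cellular qHTS used chicken DT40 cells lacking endogenous Tdp1 but carrying stably transfected human TDP1. Compounds were applied without camptothecin, and cell growth kinetics were judged by ATP-dependent luminescence after ≥48 hr.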
(In general: qHTS replaces the single test concentration by a dilution series.)
On to `Cc1cc(C)c2c(NC(=O)C3CC3)nn(C)c2n1`, for which the Potency result was “inactive”.
In the case of `Cc1ccnc(NS(=O)(=O)c2ccc(NC(=O)c3oc4ccccc4c3C)cc2)n1` it was “inactive”; in that of `CCN(Cc1cc2cc(C)ccc2[nH]c1=O)S(=O)(=O)c1ccccc1`, “inactive”.
`O=c1cc(CSc2ccccn2)nc(N2CCN(c3ccccc3)CC2)[nH]1`: the Potency result is “inactive”.
For `O=C(Cn1cc2c(n1)CCCCC2)NCCN1CCOCC1`, the Potency entry was “inactive”.
Take `COc1ccc(Cc2nc3ccc(C(=O)NCc4ccccc4Cl)cc3o2)cc1`: the Potency was 16.4 µM (active).
In the case of `C=C1CCN([C@@H](Cc2ccccc2)C(=O)N2CCOCC2)S(=O)(=O)c2ccccc21` it was “inactive”; in that of `CC(=O)c1cccc(NC(=O)C2CCCN2S(=O)(=O)c2cccc3nsnc23)c1` (centres undefined), “inactive”.
Regarding `C(=N/Nc1cc(N2CCOCC2)nc(N2CCOCC2)n1)/c1ccccc1`, the Potency was 20.6 µM (active).
To `COC(=O)c1oc2ccc(Br)cc2c1NC(C)=O` belongs “inactive”.
As to `Cc1ccc(C(=O)NNC(=O)c2cccs2)cc1`, the Potency entry was “inactive”.
With `COc1ccc(COCC(O)CN2CCC(C(N)=O)CC2)cc1` (centres undefined), the Potency result was “inactive”.
In the case of `Cc1cc(C)n(-c2nc(O)cc(=O)[nH]2)n1` it was “inactive”; in that of `Cc1ccc(S(=O)(=O)N(C)C)cc1NC(=O)C1Cc2ccccc2CN1C(=O)c1ccco1` (centres undefined), “inactive”.
In the case of `Cc1cc(C)c(OCCN2CC(C)OC(C)C2)c(Br)c1` (centres undefined), the Potency is 16.4 µM (active).
Take `Cc1cccc(Cn2c(=O)n(CCC(=O)NCCc3ccc(Cl)cc3)c(=O)c3sccc32)c1`: the Potency result was “inactive”.
To `COC(=O)C1(CCSC)NC(c2ccc(OC)cc2OC)C2C(=O)N(c3cccc(C(C)=O)c3)C(=O)C21` (centres undefined) belongs “inactive”.
For the compound `CC(C)(CCl)C(=O)Nc1ccc(Sc2ccc(F)cc2)cc1`, the Potency is 7.31 µM (active).
Turning to `COc1ccc2nc(-c3ccccn3)ccc2c1`, the Potency was 3.26 µM (active).
In the case of `CCCCCCCCCCCC(=O)O` it was “inactive”; in that of `CCCSc1ncccc1C(=O)O`, “inactive”.
With `CCN(CC)C(=O)CSc1nc2ccccc2o1`, the Potency result is “inactive”.
To `COc1cc(OC)c(C(=S)N2CCCC2)cc1OC` belongs “inactive”; to `Cc1ccc2nc(-c3ccccc3)cc(C(=O)O)c2c1`, “inactive”; to `Cc1nc2cc(NC(=O)NC3CC3)ccc2n1C`, “inactive”.
To `Brc1ccccc1C1Nc2cccc3cccc(c23)N1` belongs “inactive”; to `Cc1cc(C)c2[nH]c(=O)c(CN(Cc3ccccc3)C(=S)NCCCN(C)C)cc2c1`, 16.4 µM (active); to `Cc1noc(C)c1-c1nc(Nc2ccccc2)c2ccccc2n1`, “inactive”.
As for `O=C(N[C@H]1C/C=C\C(c2ccc(F)cc2)N(Cc2ccccc2)C(=O)C1)OCC1c2ccccc2-c2ccccc21` (some centres undefined), the Potency is 20.6 µM (active).
In the case of `Cc1ccc(N=C2NC(=O)c3cccc([N+](=O)[O-])c32)cc1` it was “inactive”; in that of `O=C(C1CCCN(S(=O)(=O)c2ccc([N+](=O)[O-])cc2)C1)N1CCCCC1` (centres undefined), 16.4 µM (active); in that of `CS(=O)(=O)N1CCC2(CCN(c3ccncc3)CC2)CC1`, “inactive”.
In the case of `O=C(c1cc2ccccc2s1)N1CCN(c2ccccn2)CC1` it was “inactive”.
For `COc1ccc2c(c1)cc1n2CCN=C1NN`, the Potency result is “inactive”.
In the case of `CC1CCC2(CC1)NC(=O)N(CC(=O)c1cccn1C)C2=O` (centres undefined) it was “inactive”.
To `Cc1cc(C)c(NC(=O)C[N+](C)(C)CC(O)COc2cccc3ccccc23)c(C)c1` (centres undefined) belongs 18.4 µM (active); to `Cc1cc(C)nc(NC(=O)c2cccc([N+](=O)[O-])c2)c1`, “inactive”.
Take `O=C(NCc1cccnc1)c1cnc2ccccc2n1`: the Potency entry is “inactive”.
In the case of `CCNc1nc(Oc2ccc(C(=O)OC)cc2)nc(N2CCOCC2)n1` it was “inactive”; in that of `Cc1c(CC(=O)NCCCCCC(=O)O)c(=O)oc2cc3occ(-c4ccccc4)c3cc12`, “inactive”; in that of `O=C(NC1CCN(Cc2ccccc2)CC1)c1cc(Br)c(Br)[nH]1`, 16.4 µM (active).
In the case of `CCOC(=O)c1c(NC(=O)Cc2coc3ccc(CC)cc23)sc2c1CCC2` it was “inactive”.
For `Cn1nnnc1SCC(=O)Nc1nc2ccccc2s1`, the Potency entry is “inactive”.
To `CCN(C(=O)COC(=O)c1c(C)nn(-c2ccccc2)c1Cl)c1c(N)n(Cc2ccccc2)c(=O)[nH]c1=O` belongs “inactive”; to `O=S1(=O)CC/C(=N\Nc2ccc(F)cc2)c2ccsc21`, “inactive”; to `CC(C)S(=O)(=O)c1csc(NC(=O)Nc2ccc(Cl)cc2)c1Cl`, 16.4 µM (active).
To `CC1CN(C(=S)Nc2ccc(Br)cc2Cl)CC(C)O1` (centres undefined) belongs “inactive”.
For the compound `Cc1ccc(-c2noc(CSc3nnc(-c4ccncc4)n3-c3ccc(F)cc3)n2)cc1`, the Potency was 18.4 µM (active).
To `O=C(COC(=O)c1ncc(Cl)c(Cl)c1Cl)NC1CCS(=O)(=O)C1` (centres undefined) belongs “inactive”; to `C[C@H](NS(=O)(=O)c1ccc(Cl)cc1)C(=O)OCC(=O)N1CCOCC1`, “inactive”; to `c1ccc(-c2ccc(OCCN3CCOCC3)cc2)cc1`, “inactive”.
To `COc1ccc(C(CNC(=O)COc2ccc([N+](=O)[O-])cc2)N2CCCCC2)cc1` (centres undefined) belongs “inactive”; to `CCOC(=O)CNC(=O)CN1C(=O)CCSc2ccccc21`, “inactive”.
To `COc1cc(NC(=O)CCNC(=O)Cn2ccc3ccccc3c2=O)cc(OC)c1OC` belongs “inactive”.
With `CCOC(=O)C1CCN(S(=O)(=O)c2c(C)noc2C)CC1`, the Potency result was “inactive”.
To `CCCNC(=O)c1c(N)n(-c2ccc(S(N)(=O)=O)cc2)c2nc3ccccc3nc12` belongs “inactive”; to `COc1ccc(CNC(=O)COCc2cc(-c3cccs3)on2)cc1OC`, 23.1 µM (active); to `O=C(COc1ccccc1)Nc1ccc(C(=O)N2CCCC2)cc1`, “inactive”.
In the case of `O=C(CSc1nnc(-c2ccccc2)o1)N1CCOCC1`, the Potency result was “inactive”.
In the case of `COc1ccc(N2CCN(S(=O)(=O)c3cc(Br)cnc3N)CC2)cc1` it was “inactive”.
For `COCCNC(=O)C1C(=O)Nc2ccccc2C(=O)N1c1ccc2c(c1)OCCO2` (centres undefined), the Potency result was “inactive”.
To `CN1CCN(c2ccc(S(=O)(=O)N3CCOCC3)cc2NC(=O)CCc2ccccc2)CC1` belongs “inactive”; to `Clc1ccc(C(Cn2ccnc2)OCc2ccsc2Cl)c(Cl)c1` (centres undefined), 16.8 µM (active).
To `O=C(NCCCNC(=O)c1ccccc1Cl)c1cnccn1` belongs “inactive”; to `COCCCNC(=O)[C@H]1N2C(=O)c3ccccc3C2SC1(C)C` (some centres undefined), “inactive”.
In the case of `COc1ccc(S(=O)(=O)N2CCC(C(=O)N3CCCC3)CC2)cc1C` it was “inactive”; in that of `CC1CCN(CCCNC(=O)CN2C(=O)CSc3ccc(S(=O)(=O)N4CCCCC4)cc32)CC1`, “inactive”.
For the compound `CCCCn1c(SCC(=O)N2CCOCC2)nc2c1c(=O)n(C)c(=O)n2C`, the Potency entry was “inactive”.
In the case of `C=CC1=C(C(=O)O)N2C(=O)[C@@H](NC(=O)/C(=N/OCC(=O)O)c3csc(N)n3)[C@H]2SC1` it was “inactive”; in that of `Cc1ccc(N2C(=O)CN=C2Nc2nc(C)cc(C)n2)cc1`, “inactive”; in that of `Cc1c(Cl)cccc1NC(=O)CCS(=O)(=O)c1ccc2c(c1)oc(=O)n2C`, “inactive”.
`O=C(NCCCn1ccnc1)c1cc(-c2ccccc2)on1`: the Potency is 7.31 µM (active).
To `C/C=C\C=C\C(=O)N1CC2(CC(c3cccc(NC(=O)/C(C)=C\C)c3)=NO2)C[C@H]1C(N)=O` (some centres undefined) belongs “inactive”; to `CC(C)CCNC(=O)c1cccnc1Sc1ccccc1`, “inactive”.
In the case of `CN(C)c1cc(N)c2ccccc2n1` (tested in a mixture with another compound) it was “inactive”; in that of `CC(C)c1ccc(CC(=O)N2CCC2(C)C(=O)NS(=O)(=O)c2ccc(C(C)(C)C)cc2)cc1` (centres undefined), “inactive”; in that of `CC(=O)c1c(C)n(S(=O)(=O)c2ccc(Cl)cc2)c2ccc(NS(=O)(=O)c3ccc(Cl)cc3)cc12`, 14.6 µM (active).
Consider `CC(NC(=S)Nc1ccccc1)C1COc2ccccc2O1` (centres undefined), for which the Potency result is “inactive”.
Turning to `CC(C)CNC(=O)C(=O)NCc1ccccc1`, the Potency result is “inactive”.

The values are drawn from PubChem BioAssay AID686978 (National Center for Advancing Translational Sciences (NCATS), 2013).
